Measurements reported in PubChem BioAssay AID686979 (National Center for Advancing Translational Sciences (NCATS), 2013).
Hit rate of the full screen: of about 420,000 compounds, about 50,000 (12%) were called active. Entries that show only a call come without a potency. About 26% were inconclusive and are not listed. The call rests on the fitted dose curve; in most records, active means well fitted inhibition curve with a large enough effect; inconclusive means small, poorly fitted or top-dose-only effect; inactive means flat fitted curve, though single readings scatter. The sample as a whole holds a higher share of actives than the screen did.

assay: qHTS for Inhibitors of human tyrosyl-DNA phosphodiesterase 1 (TDP1): qHTS in cells in presence of CPT; details: chicken DT40 Tdp1-/-;hTDP1 cells + 20 nM CPT, ATP luminescence, 48 h; series mostly up to 46.2 µM; further: nearly all actives have a fitted effect of over 55% in size
Outline: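 Chicken DT40 Tdp1-/- cells stably complemented with human TDP1 were seeded at 400 cells/well in medium containing 20 nM camptothecin, exposed to pin-transferred compounds, and grown at 37 °C for at least 48 hr. Viability was read as ATP luminescence.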
Potency means the concentration at half of the fitted maximal effect.

SMILES | Potency | activity change, negative = growth inhibition
CC1CC(C)CN(S(=O)(=O)c2cccc(C(=O)N3C(=O)c4cccc(N)c4C3=O)c2)C1 (stereo not drawn) | inactive | –
CCn1c(COc2ccccc2)nnc1SCC(=O)NCc1ccco1 | inactive | –
COC(=O)C1=CO[C@@H](O[C@@H]2O[C@H](CO)[C@@H](O)[C@H](O)[C@H]2O)C2C1C[C@H](O)[C@@H]2C (stereo partly drawn) | inactive | –
O=C(NCc1ccco1)C1CCCN(S(=O)(=O)c2cccc3nonc23)C1 (stereo not drawn) | inactive | –
Fc1ccc(-c2ccc(NCCN3CCOCC3)nn2)cc1 | inactive | –
COc1ccccc1CC(=O)Nc1ccc(S(=O)(=O)N2CCCC2)cc1 | inactive | –
CCOc1ccc(CCNC(=O)COC(=O)C2CCN(S(=O)(=O)c3ccccc3)CC2)cc1OCC | inactive | –
CN(C(=O)COc1ccccc1)c1nnc(-c2ccncc2)s1 | inactive | –
CCOC(=O)C1(Cc2ccccc2C)CCCN(S(C)(=O)=O)C1 (stereo not drawn) | inactive | –
CC1CCCN(c2csc3ccc(F)cc3c2=O)C1 (stereo not drawn) | inactive | –
Cc1ccn2c(=O)nc(SCC(=O)NCc3ccc4c(c3)OCO4)nc2c1 | inactive | –
COc1ccc(N(CC(=O)Nc2ccc(F)c(F)c2)S(=O)(=O)c2c(C)[nH]c(=O)[nH]c2=O)cc1 | inactive | –
CSCCC(NC(=O)COc1ccccc1)C(=O)OCc1ccc(Cl)cc1 (stereo not drawn) | inactive | –
CCCc1cc(=O)[nH]c(SCC(=O)c2c(N)n(CC(C)C)c(=O)n(C)c2=O)n1 | 7.31 µM (active) | –
Nc1nc(SCC(=O)NCCN2CCOCC2)nc2sc3c(c12)CCC3 | inactive | –
CN(c1ccc(O)cc1)c1nc(-c2cccnc2)cs1 | inactive | –
CCOC(=O)CSc1nnc(-c2cccc(Br)c2)o1 | inactive | –
Cc1cnc(C(=O)OCc2c(C)cc(C(C)(C)C)cc2C)cn1 | inactive | –
CC1(C)C2CC[C@]3(C)C(CC=C4[C@@H]5C[C@@](C)(CO)CC[C@]5(C(=O)O)CC[C@]43C)[C@@]2(C)CC[C@@H]1O (stereo partly drawn) | inactive | –
Cc1cc(C)cc(OCC(=O)Nc2ccc(S(=O)(=O)Nc3ccccn3)cc2)c1 | inactive | –
O=C(O)CSc1ccc(S(=O)(=O)N2CCCC2)cn1 | inactive | –
Cc1ccccc1OCCC(=O)OCC(=O)NCCc1ccc(S(N)(=O)=O)cc1 | inactive | –

SMILES | Potency | activity change, negative = growth inhibition
Cc1ccc(S(=O)(=O)N2CCN(C(=O)N3CCOCC3)CC2)c(C)c1 | inactive | –
OC(COc1cccc2ccccc12)CN1CCN(c2ccccn2)CC1 (stereo not drawn) | inactive | –
C[C@H]1CN([C@@H](C)CO)C(=O)c2cc(Br)cnc2O[C@H]1CN(C)S(=O)(=O)c1cccs1 | inactive | –
CC(C(=O)Nc1ccc(F)c(F)c1F)N1CCCCCC1 (stereo not drawn) | inactive | –
CCC(=O)Nc1ccc(C(=O)Nc2cccc(OC)c2)cc1 | inactive | –
CCC(=O)N1CCc2cc(S(=O)(=O)NC(C(=O)N3CCc4ccccc4C3)C(C)C)ccc21 (stereo not drawn) | inactive | –
Cc1ccc(S(=O)(=O)NC2(C(F)(F)F)NC(=O)N(CCc3ccccc3)C2=O)cc1 (stereo not drawn) | inactive | –
CCCN(CC(=O)Nc1ccc(OC)c(OC)c1)CC(=O)Nc1ccc(F)c(F)c1F | inactive | –
Cn1c(=O)c(=O)n(C)c2cc(S(=O)(=O)CCC(=O)N3CCCCC3)ccc21 | inactive | –
CCCCc1nnc(NC(=O)CSc2nc(N)cc(=O)[nH]2)s1 | inactive | –
COc1cc2c(cc1OC)CN(CC(=O)Nc1ccc(F)cc1)CC2 | inactive | –
COc1ccc(-c2csc(NC(=O)c3ccc(N4C(=O)CCC4=O)cc3)n2)cc1OC | inactive | –
CC(C)Nc1nnc(SCC(=O)/C=C2\N(C)c3ccccc3C2(C)C)s1 | 16.4 µM (active) | –
CC(C)C(NC(=O)c1c(F)cccc1F)C(=O)NCc1ccncc1 (stereo not drawn) | inactive | –
Cc1ccc(N(Cc2cc(=O)[nH]c3ccccc23)C(=O)CCl)cc1 | 2.91 µM (active) | –
CC(C(=O)N(C)CC(=O)Nc1ccccc1C(F)(F)F)N1C(=O)c2ccccc2C1=O (stereo not drawn) | inactive | –
COc1cccc(C=CC(=O)C=CC=Cc2ccccc2)c1 | 20.6 µM (active) | –
Cc1cc2nn(-c3ccc(Cl)cc3)nc2cc1NC(=O)C(C)C | inactive | –
CCC(C)(C)NC(=O)C(c1ccc(O)cc1)N(Cc1ccco1)C(=O)CCC(=O)Nc1ccccn1 (stereo not drawn) | inactive | –
CCOc1cc(C)c(S(=O)(=O)NCc2ccccn2)cc1C | inactive | –
COc1ccccc1CNC(=O)C(=O)NCC(c1cccs1)S(=O)(=O)c1cccs1 (stereo not drawn) | inactive | –
CN1OC[C@@H]2CN(C(=O)C(C)(C)C)[C@H](c3ccc(-n4ccnc4)cc3)C[C@@H]21 | inactive | –

SMILES | Potency | activity change, negative = growth inhibition
COc1ccc2ccccc2c1/C=N/NC(=O)c1cc(C)[nH]n1 | 8.2 µM (active) | –
CNc1nc(=O)n(C2CCCO2)cc1C (stereo not drawn) | inactive | –
Cc1ccc(S(=O)(=O)N(Cc2nc(-c3ccc(Cl)cc3)no2)C2CCCCC2)cc1 | 16.4 µM (active) | –
Cc1c(O)cc2c(c1C)O[C@](C)(CCC[C@H](C)CCC[C@H](C)CCCC(C)C)CC2 | inactive | –
Cc1ccc(CNC(=O)C2CCN(S(=O)(=O)c3ccc4nc5c(c(C(=O)O)c4c3)CC(C)CC5)CC2)cc1 (stereo not drawn) | inactive | –
Cc1nn(CC#N)c(=O)n1N(C)c1ncc(C(F)(F)F)cc1Cl | inactive | –
CC1CCCCN1S(=O)(=O)c1ccc(S(=O)(=O)N(CC(=O)Nc2ccccc2)Cc2cccs2)cc1 (stereo not drawn) | 25.9 µM (active) | –
O=C(CNC(=O)c1ccccc1)Oc1ccc([N+](=O)[O-])cc1 | inactive | –
CCOC(=O)C1=C(c2ccccc2)O/C(=C(/C(=O)OC)C(F)(F)F)S1 | inactive | –
O=C(CN(c1cc(C(F)(F)F)ccc1Cl)S(=O)(=O)c1ccccc1)NCc1cccnc1 | 20.6 µM (active) | –
COc1ccc(C2NC(=S)NC3=C2CCc2ccccc23)cc1OC (stereo not drawn) | inactive | –
CCOCc1nnc(NC(=O)CCS(=O)(=O)Cc2ccccc2)s1 | 9.2 µM (active) | –
O=C1CCC[C@@H]2CC(N3CCCCC3)C[C@@H]3CCN1[C@H]23 (stereo partly drawn) | inactive | –
Cc1cc(-c2ccc(S(=O)(=O)N3CCc4ccccc4C3)s2)on1 | inactive | –
Cc1cc(-c2nnc(SCC(=O)Nc3ccc(F)cc3)n2N)n[nH]1 | inactive | –
CC1(C(=O)NCc2ccc3c(c2)OCO3)CCN1C(=O)Cc1cccs1 (stereo not drawn) | inactive | –
Cc1ccc(/C(N)=N/OC(=O)COc2ccc(Cl)c(C)c2)cc1 | inactive | –
O=C(CSc1ccc2nnc(-c3ccccc3)n2n1)N1CCCc2ccccc21 | inactive | –
COc1cc(/C=N/NC(=O)Cc2ccccc2)cc(OC)c1OC | inactive | –
O=C(c1cccnc1)N(Cc1ccccc1)C(=O)c1cccnc1 | inactive | –
CC(C)CCOc1ccc(C(=O)C[N+]2(C)CCOCC2)cc1 | 20.6 µM (active) | –
O=C(CCn1c(=O)c2ccccc2n(Cc2ccc(Cl)cc2)c1=O)NCc1ccc2c(c1)OCO2 | inactive | –

SMILES | Potency | activity change, negative = growth inhibition
CCc1cccc(C)c1NS(=O)(=O)c1c(C)nc2sccn2c1=O | inactive | –
C[C@@H]1CC2=C(C(=O)OC(C)(C)O2)[C@@H](C2CC2)O1 | inactive | –
COc1ccccc1OCCC(=O)OCC(=O)NCc1ccccc1 | inactive | –
Cc1ccccc1CNC(=O)C1CCCN(S(=O)(=O)N(C)c2ccc(F)cc2)C1 (stereo not drawn) | 23.1 µM (active) | –
CCOC(=O)c1ccc2[nH]c(C)c(CN3CCN(C)CC3)c(=O)c2c1 | inactive | –
Cc1c(CCC(=O)O)c(=O)oc2c(C)c(OCc3ccccc3Cl)ccc12 | inactive | –
CC(C)(C)C(=O)Cn1c(NCCO)nc2ccccc21 | inactive | –
C[C@H]1CN([C@@H](C)CO)C(=O)c2cc(-c3cccc(F)c3)cnc2O[C@@H]1CN(C)S(C)(=O)=O | inactive | –
CN1CCN(c2ccc(NC(=O)c3ccc4c(c3)OCCO4)cc2Cl)CC1 | inactive | –
CC1Cc2cc(S(=O)(=O)CCC(=O)Nc3ccc(F)c(Cl)c3)ccc2N1C(=O)C1CC1 (stereo not drawn) | 10.3 µM (active) | –
O=C(COc1cc2oc(=O)c3c(c2cc1Cl)CCC3)NCCCN1CCOCC1 | inactive | –
Cc1ccc(Cc2c(-c3ccccc3)nc3ccc(Cl)cn23)cc1 | inactive | –
O=C(N[C@@H](Cc1c[nH]c2ccccc12)C(=O)O)OCC1c2ccccc2-c2ccccc21 | inactive | –
CCC(C(=O)Nc1ccc2c(c1)OCCO2)c1ccccc1 (stereo not drawn) | inactive | –
Cn1ccsc1=NC(=O)c1cc(S(=O)(=O)N2CCOCC2)ccc1Cl | inactive | –
CC(C)c1c(C(=O)N/N=C/c2ccccc2C(=O)O)nnn1-c1nonc1N | inactive | –
CCC1CN(CCNC(=O)c2cccnc2C)Cc2cc(OC)ccc2O1 (stereo not drawn) | – | 21.1% [at 9.04 µM] (inactive)
CCCC12CN3CC(CCC)(CN(C1)C3c1c[nH]c3ccc(OC)cc13)C2=O (stereo not drawn) | 18.4 µM (active) | –
Cc1cccc(N(Cc2ccccc2)C(=O)c2cc(S(=O)(=O)N3CCOCC3)ccc2F)c1 | 18.4 µM (active) | –
CC(C)Oc1ccc(S(=O)(=O)N2CCOCC2)cc1NC(=O)C1CCCC1 | inactive | –
O=C(c1ccc(Br)cc1)N(Cc1cccs1)c1ccc(F)cc1 | inactive | –
NC(=O)C1CCN(C(=O)c2ccc(C(F)(F)F)cc2)CC1 | inactive | –

SMILES | Potency | activity change, negative = growth inhibition
O=C(Nc1ccn(Cc2ccccc2)n1)c1n[nH]c([N+](=O)[O-])c1Cl | inactive | –
O=C(CN1CCN(C(=O)c2cccc(F)c2)CC1)Nc1ccccc1F | inactive | –
COc1ccc(-c2nc3sc(CCNC(=O)C(C)(C)C)c(C)n3n2)cc1 | 29.1 µM (active) | –
COC(=O)c1ccc(/C=N/N2C(C)CCCC2C)cc1 (stereo not drawn) | inactive | –
CCCCN(CCCC)CCNC(=O)CN1C(=O)COc2ccc(S(=O)(=O)N3CCOCC3)cc21 | inactive | –
Cc1cccc(NC(=O)CSc2nnc(-c3ccco3)o2)c1 | inactive | –
CC1(c2ccc3ccccc3c2)NC(=O)NC1=O (stereo not drawn) | inactive | –
CCOc1ccc(N(CC)S(=O)(=O)N2CCCC(C(=O)Nc3ccc(C(C)=O)cc3)C2)cc1 (stereo not drawn) | 20.6 µM (active) | –
CNC(=O)Nc1cc(C(C)(C)C)no1 | 16.4 µM (active) | –
COc1cccc(NC(=O)CN(C)CC(=O)c2c(N)n(Cc3ccccc3)c(=O)n(C)c2=O)c1 | inactive | –
CCn1cc(CN2CCC(C(=O)Nc3cccc(-c4cccc(Cl)c4)c3)CC2)c(C)n1 | 13 µM (active) | –
O=C(O)CC1S/C(=N\N=C/c2ccccc2O)N(c2ccc(O)cc2)C1=O (stereo not drawn) | inactive | –
O=C(O)c1ccccc1CSc1nc2ccccc2s1 | inactive | –
Cn1c(=O)c2c(nc(OCc3cccnc3)n2Cc2ccccc2)n(C)c1=O | 11.6 µM (active) | –
CC1(C)CC(=O)CC2(C1)NCC(c1ccccc1Cl)c1c2[nH]c2ccccc12 (stereo not drawn) | 18.4 µM (active) | –
COc1ccc(/C=C/c2c(-c3cccc(C)c3)oc3ccc(-c4ccc5c(c4)OCO5)cc23)cc1 | inactive | –
CC1(C)CC(=O)C=C(Nc2ccccc2)C1 | inactive | –
OCCN1CCN(c2ncnc3c2ncn3[C@H]2CN(Cc3ccco3)C[C@@H](CO)O2)CC1 | inactive | –
CCOC(=O)C1=C(C)c2ccccc2OC1C(=O)OCC (stereo not drawn) | inactive | –
COc1ccccc1CNC(=O)C(=O)NCC(c1ccco1)S(=O)(=O)c1ccc(F)cc1 (stereo not drawn) | 20.6 µM (active) | –
